In all, about 330,000 compounds went through this assay and about 1,500 (0.45%) were called active. Only a selection was taken, and actives are over-represented in it overall. Values without a mark were called inactive. Rule as the data show it: active = inhibition above about 45% (passing the limit was not always enough); inconclusive = no clear call, values can overlap the other calls.

Here are results for 59 compounds from PubChem BioAssay AID485273 (Sanford-Burnham Center for Chemical Genomics, 2010).

Chain of Ubiquitin-conjugating enzyme E2 N (Homo sapiens) (P61088 whole entry, looked up): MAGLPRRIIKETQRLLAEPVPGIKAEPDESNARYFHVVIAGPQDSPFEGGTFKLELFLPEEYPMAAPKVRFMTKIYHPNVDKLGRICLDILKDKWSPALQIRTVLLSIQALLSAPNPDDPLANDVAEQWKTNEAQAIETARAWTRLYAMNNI

The assay addresses Ubiquitin-conjugating enzyme E2 N (Homo sapiens) (UniProt P61088). As to the kind of experiment: blockers of UBC13 ubiquitin chain synthesis – biochemical, TR-FRET, uHTS, primary screen (AID 485273). The settings on record: UBC13 polyubiquitin chain formation, at 20 µM, stronger effect = higher value.
As usually defined, the inhibition is the drop in the measured response relative to a control, in per cent. On to `c1ccc(-c2ccc(OCCN3CCOCC3)cc2)cc1`, for which the inhibition is 7.7%.

As to `Cc1cc([N+](=O)[O-])c(NC2CCCCC2)c([N+](=O)[O-])c1`, the inhibition is -28.1%.

Regarding `c1ccc(C2CNCc3c2ccc2ccccc32)cc1` (centres undefined), the inhibition was 21.7%.

For the compound `CCOc1cc(C(C(=O)NCC2CCCO2)N(C(=O)Cn2nnc3ccccc32)c2cccc(OC)c2)ccc1O` (centres undefined), the inhibition was 4%.

As for `C=CCSC1=C(C#N)C(c2cc(Br)c(O)c(OC)c2)CC(=O)N1` (centres undefined), the inhibition was 1.6%.

On to `CCn1c(SCC(=O)Nc2cc(C)c(Cl)cc2OC)nnc1-c1ccco1`, for which the inhibition was 4.1%.

On to `O=C(N/N=C/c1ccccn1)c1ccc(S(=O)(=O)N2CCCCCC2)cc1`, for which the inhibition was -2.2%.

`Cc1cc(C)c(S(=O)(=O)c2ccccc2)c(OC(=O)c2c(F)cccc2Cl)n1`: the inhibition is 2.7%.

Take `O=C(COC(=O)c1ccccn1)NNC(=O)c1ccc(Br)cc1`: the inhibition was 3.1%.

Consider `O=C(Nc1cccc(C(=O)NC2CC2)c1)c1ccc(F)c(S(=O)(=O)N2CCOCC2)c1`, for which the inhibition was 3.1%.

In the case of `Cc1cccc(Cn2cnc3c(N)c(C)c(C)cc32)c1`, the inhibition is 3.8%.

On to `O=C(COc1ccc(Br)cc1F)NCC1(N2CCCCC2)CCCCC1`, for which the inhibition was -5.1%.

In the case of `O=C1CCNCCN1[C@H](CO)Cc1ccccc1`, the inhibition is -4.8%.

`C#CCOCCOCCOCCNc1nc(N2CCN(C(=O)[C@H](CCC(=O)O)n3cc(C(N)CO)nn3)CC2)nc(N2CCN(C(=O)[C@H](CCCCN)n3cc(C(N)[C@H](C)CC)nn3)CC2)n1` (some centres undefined): the inhibition was 5.8%.

As for `CCn1c(CNC(=O)c2cc(OC)c(OC)c(OC)c2)cc2cc(C)ccc21`, the inhibition is 5.6%.

`Cc1cc(C)c(NC(=O)C[N+](C)(C)CC(O)COc2cccc3ccccc23)c(C)c1` (centres undefined): the inhibition was 45.4% (active).

As for `CCN1C(=NCc2ccc(OC)cc2)N[C@@H](CCc2ccccc2)[C@H](C(=O)NCc2ccc(OC)cc2)[C@H]1C`, the inhibition is 48.7% (active).

For the compound `COc1ccc(C(F)(F)F)cc1N/C=C\c1nnnn1-c1ccc(C)cc1`, the inhibition was 4.1%.

With `CN1CCN(CCCNC(=O)c2ccc(/C=C3\Oc4ccccc4N(Cc4ccc(Cl)cc4)C3=O)cc2)CC1`, the inhibition is 80.8% (active).

As to `O=C(CCCCCN1C(=O)c2cccc3cccc(c23)C1=O)NCc1ccco1`, the inhibition was 57.4% (active).

With `COc1ccc(OC)c(-c2csc(NC(=O)C3=NNC(=O)CC3)n2)c1`, the inhibition is -3.9%.

With `O=C(/C=C/c1cccc([N+](=O)[O-])c1)OCC(=O)N1CCOCC1`, the inhibition was -13.5%.

With `COc1ccc(-n2nnnc2CNC(=O)c2ccc3ccccc3c2)cc1`, the inhibition was -2.4%.

For `CCCn1c(SCC(=O)Nc2cccc(C(=O)OCC)c2)nnc1-c1ccoc1C`, the inhibition is 11.9%.

Take `CC1CC(C)(C)n2c(O)c(N=NC(N)=S)c3cccc1c32` (centres undefined): the inhibition was 92.1% (active).

Take `CC(CC(=O)N1CCN(c2ccccc2)CC1)c1ccccc1` (centres undefined): the inhibition was 9.2%.

Regarding `CCSCc1nc(N)nc(NCCc2ccccc2)n1`, the inhibition is 8.1%.

In the case of `OCCn1c(-c2ccccc2)csc1=Nc1ccccc1`, the inhibition is -10.7%.

For `CN(C)CCCN(C(=O)c1ccc(S(=O)(=O)N2CCCCCC2)cc1)c1nc2ccc(Br)cc2s1`, the inhibition was 67% (active).

`Cc1ccc(C(=O)N/C(=C/c2ccc(-c3cccc([N+](=O)[O-])c3)o2)C(=O)NCCCN(C)C)cc1`: the inhibition was 57% (active).

Turning to `CCN1CCN(CCNC(=O)c2ccc(/C=C3/Sc4ccccc4N(Cc4cccc(C)c4)C3=O)cc2)CC1`, the inhibition is 50.8% (active).

As for `CC(C)(C)c1cc2cccnc2n1Cc1cccc(F)c1`, the inhibition was 11.4%.

Consider `CCN(CC(=O)Nc1cc(Cl)ccc1C)C(=O)CSCc1ccc(C)cc1`, for which the inhibition was 0.3%.

Regarding `C#CCOCCOCCOCCNc1nc(N2CCN(C(=O)[C@H](CCC(=O)O)n3cc(C(N)CO)nn3)CC2)nc(N2CCN(C(=O)[C@H](Cc3ccc(O)cc3)n3cc(C(N)[C@H](C)CC)nn3)CC2)n1` (some centres undefined), the inhibition was -1.7%.

In the case of `CC1(C)Cc2ccccc2-c2nc(CN3CCOCC3)[nH]c(=O)c21`, the inhibition was -5.3%.

For the compound `COc1ccc(C(CNC(=O)c2ccc(S(=O)(=O)Nc3ccccc3C)cc2)N2CCOCC2)cc1` (centres undefined), the inhibition is -1.4%.

Turning to `COc1cc(OC)cc(-c2sc3ccc(OC)cc3c2-c2ccc3cc[nH]c3c2)c1`, the inhibition is 9.4%.

For the compound `Cc1cc(C)n(CC(O)COc2ccc(C(C)(C)C)cc2)n1` (centres undefined), the inhibition is -14.2%.

For `CCOc1ccc(N(C(=O)c2snc(C(N)=O)c2N)C(C(=O)NCC2CCCO2)c2c[nH]c3ccccc23)cc1` (centres undefined), the inhibition is 89.4% (active).

`O=[N+]([O-])c1cccc(S(=O)(=O)NCc2ccccn2)c1`: the inhibition was -12.9%.

On to `O=C(Nc1nnc(-c2ccccc2)o1)c1cc(-c2cccs2)nc2ccccc12`, for which the inhibition was -31.4%.

Turning to `Cc1cccc(-n2cnc(C(=O)Nc3cccnc3)c2)n1`, the inhibition is -3.6%.

Regarding `O=C(Nc1ccon1)c1nc[nH]c1C(=O)NCc1ccccc1`, the inhibition is -4.8%.

For `Cc1ncc(CO)c(/C=N/NC(=O)c2cccc(S(=O)(=O)N3CCCC3)c2)c1O`, the inhibition is 52.7% (active).

As to `O=C(CSc1nnc(C2CC2)n1Cc1ccccc1)Nc1cccnc1Cl`, the inhibition was -7.4%.

Take `Cc1cc(C)n(CC(O)CN(c2ccccc2)S(=O)(=O)c2ccc3ccccc3c2)n1` (centres undefined): the inhibition is -8.5%.

Take `O=C(CCCOc1ccccc1)NCc1ccco1`: the inhibition is 6.4%.

Regarding `COc1ccc(S(=O)(=O)NNC(=O)Nc2ccc(C)cc2)c(OC)c1`, the inhibition was -8.1%.

`CC(C)(C)Oc1ccccc1Nc1nc(NCCO)nc(N2CCCC2)n1`: the inhibition was 8.7%.

Turning to `CCCCNC(=S)N/N=C1\CCCCc2ccccc21`, the inhibition is 0.6%.

As to `O=C(CCN1C(=O)C2CCCCC2C1=O)Nc1ccc(OC(F)F)cc1` (centres undefined), the inhibition was 1.3%.

In the case of `N#CCCn1ncc2ccccc21`, the inhibition was 0.9%.

Take `COC(=O)c1ccc(CSc2ccc3nnc(-c4ccccc4)n3n2)o1`: the inhibition is 14.2%.

In the case of `C[C@@H](CN1CCC[C@H]1CN1C(N)=NC[C@@H]1Cc1ccccc1)N1C[C@@H](Cc2ccccc2)N(CCCC2CCCC2)C1=N`, the inhibition is 62.2% (active).

Regarding `Cc1ccc(C)c(NC(=O)C(c2ccccc2)N2CCN(CC(=O)NC3CC3)CC2)c1` (centres undefined), the inhibition is 2.6%.

Take `C=CCn1c(=S)sc2c(=O)[nH]c(C)nc21`: the inhibition was -13.8%.

Consider `CCN1C(=S)N[C@@H](CCc2ccccc2)[C@H](C(=O)OC)[C@H]1C`, for which the inhibition was 4.5%.

For `CC(Sc1nnnn1C1CCCCC1)C(=O)O` (centres undefined), the inhibition was -4.9%.

Regarding `O=C(COC(=O)Cn1cnc2ccccc2c1=O)NCC12CC3CC(CC(C3)C1)C2`, the inhibition was 17.4%.
